Measurements from the supplement of paper PMC9262897, “Low-cost anti-mycobacterial drug discovery using engineered E. coli” (Nature Communications, 2022).
Structures can show the parent of a compound that is named as a salt. ± gives the standard deviation of the averaged measurements.

These compounds were tested on E. coli TESEC Alr+ wild-type control (assay: growth (OD600 after 10 h); higher = more growth (less inhibition)). Settings: compound 0.1 mM; raw OD600 reference: median of DMSO wells 0.49, cell-free background 0.052.
Experimental: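 TESEC Mtb Alr E. coli (ΔaraC ΔtolC ΔentC Δalr ΔdadX, arabinose-inducible Mtb Alr) or the Alr+ wild-type control strain, grown in defined M9-fructose medium without D-alanine in 96-well plates with Prestwick library compounds at 0.1 mM and 1% DMSO. Low Alr induction is 0.1 µM arabinose and high induction is 10 mM arabinose.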

Compound | growth
CN1CCc2c(c3ccccc3n2Cc2ccccc2)C1 [Mebhydroline 1,5-naphtalenedisulfonate] | 0.4471 ± 0.0035
C[C@@H](O[C@H]1OCCN(Cc2n[nH]c(=O)[nH]2)[C@H]1c1ccc(F)cc1)c1cc(C(F)(F)F)cc(C(F)(F)F)c1 [Aprepitant] | 0.386 ± 0.22
COc1cccc(N(C)C(=S)Oc2ccc3c(c2)CCCC3)n1 [Liranaftate] | 0.385 ± 0.0054
Oc1c(Cl)cc(Cl)c(Cl)c1Cc1c(O)c(Cl)cc(Cl)c1Cl [Hexachlorophene] | 0.05693 ± 0.00042
CC1(C)S[C@@H]2[C@H](NC(=O)[C@H](N)c3ccccc3)C(=O)N2[C@H]1C(=O)O [Ampicillin trihydrate] | 0.479 ± 0.038
CCC(=O)O[C@]1(C(=O)SCF)[C@H](C)C[C@H]2[C@@H]3C[C@H](F)C4=CC(=O)C=C[C@]4(C)[C@@]3(F)[C@@H](O)C[C@@]21C [Fluticasone propionate] | 0.576 ± 0.026
CCCC(=O)Nc1ccc(OCC(O)CNC(C)C)c(C(C)=O)c1 (stereo not given) [Acebutolol hydrochloride] | 0.46 ± 0.044
CC(C)(C)NC[C@H](O)COc1cccc2c1CCCC2=O [(-) -Levobunolol hydrochloride] | 0.613 ± 0.048
COC(=O)CCc1ccc(OCC(O)CNC(C)C)cc1 (stereo not given) [Esmolol hydrochloride] | 0.431 ± 0.019
O=c1[nH]cnc2c1ncn2[C@H]1CC[C@@H](CO)O1 [Didanosine] | 0.503 ± 0.045
C[C@@H]1CCC[C@H](C)N1NC(=O)c1ccc(Cl)c(S(N)(=O)=O)c1 [Clopamide] | 0.581 ± 0.048
CCCc1nn(C)c2c(=O)[nH]c(-c3cc(S(=O)(=O)N4CCN(C)CC4)ccc3OCC)nc12 [Sildenafil] | 0.456 ± 0.045
O=C1[C@H]2CCCC[C@H]2C(=O)N1CCCCN1CCN(c2nsc3ccccc23)CC1 [Perospirone] | 0.432 ± 0.016
CN1CCCC(CC2c3ccccc3Sc3ccccc32)C1 (stereo not given) [Metixene hydrochloride] | 0.0609 ± 0.015
C[C@H]1O[C@H](O[C@H]2[C@H](O)[C@@H](O)[C@@H](O[C@@H]([C@H](O)[C@@H](O)C=O)[C@H](O)CO)O[C@@H]2CO)[C@H](O)[C@@H](O)[C@@H]1N[C@H]1C=C(CO)[C@@H](O)[C@H](O)[C@H]1O [Acarbose] | 0.458 ± 0.0055
O=C(Oc1cccc2cccnc12)c1ccccc1 [Benzoxiquine] | 0.505 ± 0.036
O=P(O)(O)C(O)(Cn1ccnc1)P(=O)(O)O [Zoledronic acid hydrate] | 0.596 ± 0.074
Clc1ccc(COC(Cn2ccnc2)c2ccc(Cl)cc2Cl)c(Cl)c1 (stereo not given) [Miconazole] | 0.137 ± 0.03
CC[N+](CC)(CC)CCC(O)(c1ccccc1)C1CCCCC1 (stereo not given) [Tridihexethyl chloride] | 0.437 ± 0.045
COc1ccc(-c2ccc3cc(C(=O)O)ccc3c2)cc1C12CC3CC(CC(C3)C1)C2 [Adapalene] | 0.483 ± 0.01

Compound | growth
CC1=Nc2ccc(Cl)cc2S(=O)(=O)N1 [Diazoxide] | 0.465 ± 0.041
COCCCOc1ccnc(C[S+]([O-])c2nc3ccccc3[nH]2)c1C (stereo not given) [Rabeprazole Sodium salt] | 0.375 ± 0.0068
O=C(O)c1cc(/N=N/c2ccc(S(=O)(=O)Nc3ccccn3)cc2)ccc1O [Sulfasalazine] | 0.473 ± 0.032
Cc1c(O)c(=O)n(-c2ccccc2)n1C [Antipyrine, 4-hydroxy] | 0.507 ± 0.069
C[C@]12C[C@H](O)[C@H]3[C@@H](CCC4=CC(=O)CC[C@@]43C)[C@@H]1CC[C@@H]2C(=O)CO [Corticosterone] | 0.418 ± 0.033
CC(CN(C)C)CN1c2ccccc2Sc2ccccc21 (stereo not given) [Trimeprazine tartrate] | 0.526 ± 0.013
C[C@@H]1C[C@H]2[C@@H]3C[C@H](F)C4=CC(=O)C=C[C@]4(C)[C@@]3(F)[C@@H](O)C[C@]2(C)[C@@]1(O)C(=O)COC(=O)C(C)(C)C [Flumethasone pivalate] | 0.521 ± 0.057
COc1cc(C)c(/C=C/C(C)=C/C=C/C(C)=C/C(=O)O)c(C)c1C [Acitretin] | 0.34 ± 0.0082
CC(=O)OCC1=C(C(=O)O)N2C(=O)[C@@H](NC(=O)Cc3cccs3)[C@H]2SC1 [Cephalothin sodium salt] | 0.447 ± 0.04
CC(C)NCC(O)c1ccc(O)c(O)c1 (single isomer, unassigned; (+)) [(+)-Isoproterenol (+)-bitartrate salt] | 0.497 ± 0.044
CCC1(c2ccccc2)C(=O)NCNC1=O [Primidone] | 0.567 ± 0.028
CC(C)(C)C(=O)OCOC(=O)[C@@H]1N2C(=O)[C@@H](/N=C/N3CCCCCC3)[C@H]2SC1(C)C [Pivmecillinam hydrochloride] | 0.509 ± 0.096
CC(C)N1CCN(c2ccc(OCC3COC(Cn4cncn4)(c4ccc(Cl)cc4Cl)O3)cc2)CC1 (stereo not given) [Terconazole] | 0.462 ± 0.031
Cc1cc(C(C)(C)C)c(O)c(C)c1CC1=NCCN1 [Oxymetazoline hydrochloride] | 0.514 ± 0.062
Cc1ccc(O)c([C@H](CCN(C(C)C)C(C)C)c2ccccc2)c1 [Tolterodine tartrate] | 0.55 ± 0.029
CN1CCCN(C(c2ccccc2)c2ccc(Cl)cc2)CC1 (stereo not given) [Homochlorcyclizine dihydrochloride] | 0.498 ± 0.047
NC[C@H]1CC[C@H](C(=O)O)CC1 [Tranexamic acid] | 0.456 ± 0.04
Cc1cc(-c2ccccc2)nnc1NCCN1CCOCC1 [Minaprine dihydrochloride] | 0.498 ± 0.045
COc1ccc(C[C@@H]2c3cc(OC)c(OC)cc3CC[N@+]2(C)CCC(=O)OCCCCCOC(=O)CC[N@@+]2(C)CCc3cc(OC)c(OC)cc3[C@H]2Cc2ccc(OC)c(OC)c2)cc1OC [Cisatracurium besylate] | 0.497 ± 0.054
N#Cc1cc(NC(=O)C(=O)O)c(Cl)c(NC(=O)C(=O)O)c1 [Lodoxamide] | 0.579 ± 0.069
